# Measurements: ChEMBL document CHEMBL3988442, “University of Dundee, Small-Polar-MMV Screening Library” (2021)
# Target: AMP-activated protein kinase, AMPK (Homo sapiens) (UniProt P54646+O43741+P54619+Q9UGJ0+Q9Y478+Q13131+Q9UGI9)
# Assay: AMP-dependent Kinase enzyme assay. An in vitro enzyme assay that detects ADP turnover that is directly proportional to AMPK activity. This uses naive AMPK that is activated during the assay with MK-8722
# Assay type: functional
# Set-up: scale not given: direction of the effect not stated beside the values
# Details: 30 µM
row,Compound,Percent Effect
1,CCCC(=O)NC1CCCN(c2nc3ccccc3cc2CO)C1 (stereo not given),6.66%
2,Cc1ncsc1C(=O)N1CC[C@@]2(O)CCN(C(=O)N3CCCC3)C[C@H]2C1,-1.97%
3,CCC(C#N)NC(=O)c1sccc1OC (stereo not given),2.49%
4,Cc1ncccc1CNC(CCO)C1CCCCC1 (stereo not given),-0.143%
5,CC(NC(=O)N1CCC1)c1ccc(S(N)(=O)=O)cc1 (stereo not given),7.72%
6,COc1ccc(OC)c(C(C(=O)O)N2CCSCC2)c1 (stereo not given),0.166%
7,Cc1cnn(C2CN(c3ccccc3S(=O)(=O)C(F)(F)F)C2)c1,9.6%
8,Cc1ccccc1-n1ccnc1S(=O)(=O)Cc1nsc(N(C)C)n1,-1.55%
9,CC(C)N(CC(=O)Nc1cccc(C#N)c1)C1CC1,0.161%
10,O=C(c1ccccc1)C1CCN(C(=O)CC2COCCN2)CC1 (stereo not given),1.36%
11,Cc1cc(NC(=O)CN2CCN(C3CCCC3)C(=O)C2)nn1C,8.93%
12,Fc1ccccc1OC1CCN(CCn2cc3ccccc3n2)CC1,6.19%
13,O=C(NCc1cccnc1N1CCCCC1)c1ccc2[nH]nnc2c1,-9.59%
14,COc1ccc(C(=O)N2C[C@@H](O)[C@H](NCc3cnc(C)cn3)C2)cc1,-12.3%
15,C[C@@H]1CN(c2ccc(C#N)cn2)CC[C@@]1(O)C1CCOCC1,-1.81%
16,CCNC(=O)c1ccc(NC(=O)N(C)Cc2cc(C)on2)cc1,16.8%
17,CC(C(N)=O)N1CCN(c2ncc(Br)cn2)CC1 (stereo not given),-3.12%
18,Cc1ccc(-c2cc(CNC(=O)NC3CCCCNC3=O)on2)cc1 (stereo not given),-0.304%
19,NC(=O)C1CCN(CCCNC(=O)Nc2nncs2)CC1,1.35%
20,COc1ccsc1C(=O)NC1CCN(c2cccc(F)c2)CC1,-1.16%

row,Compound,Percent Effect
1,Cn1ccnc1CNCCNc1ncc(Cl)cc1Cl,-1.1%
2,Cc1c(CN2CCCCC2)c(O)n(CCO)c(=O)c1C#N,-415%
3,CC(=O)NCCc1cc2nc(-c3ccncc3)ccn2n1,17.4%
4,CC(C)C1C(=O)NCCN1C(=O)CCCc1nc(C(C)(C)C)no1 (stereo not given),-5.25%
5,Cc1sc2ncnc(N3CCCC3Cn3cccn3)c2c1C (stereo not given),3.42%
6,Cn1ncc2c(N[C@@H]3C[C@@H]4CC[C@H]3C4)nc(-c3ccncc3)nc21,12.7%
7,COC(=O)CC1CCCCN1CC(=O)NCCc1ccc(F)cc1 (stereo not given),6.06%
8,Cc1ccc(C)c(CN(CC(N)=O)C(C)C)c1,-8.2%
9,CN(CCCO)C(=O)c1cc(COc2ccc3c(c2)CCCC3)on1,-1.01%
10,CSCCC(=O)N1CCN(CC(C)O)CC1 (stereo not given),-1.95%
11,CNS(=O)(=O)c1ccc(CN2CCN3CCNC(=O)C3C2)cc1 (stereo not given),-3.21%
12,O=C1CCC(=O)N1CCn1nnc(-c2cccc(Cl)c2)n1,-7.61%
13,Cc1nccn1-c1cccc(N2CCC(OCC3CCCCO3)CC2)n1 (stereo not given),6.51%
14,CN(Cc1cc(Br)cs1)Cc1nnsc1Cl,15.7%
15,O=C(Cn1ccc(-c2ccccc2)n1)N1CCN(C(=O)C2CC2)CC1,-3.88%
16,Cc1noc(C(C)N2CCC(c3nc4ccccc4[nH]3)CC2)n1 (stereo not given),1.83%
17,Cc1nccn1[C@@H]1CC[C@@H](N(C)S(=O)(=O)c2cccc(F)c2)[C@H]1O,28.1%
18,CC(C)c1cc(C(=O)NCC2CCCN(c3ncccn3)C2)n(C)n1 (stereo not given),5.97%
19,CNC(=O)C1CCCN(C(=O)c2cncs2)C1 (stereo not given),4.55%
20,COc1ncc(NCc2ccc(F)cc2)cc1C(N)=O,5.39%
